The results in this text go back to article PMC4336329 (PLoS ONE, 2015).

Structures are written as SMILES. In all, about 310,000 compounds went through this assay and about 14,000 (4.5%) showed an effect of 50% or more. Effects have a minus sign here. Many of the other results were omitted from the sample, so strong results are more common in it than they were.
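Also: peak tail current of the secondary pulse compared with the same well before compound.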

In the experiment the target is human ether-à-go-go-related gene (hERG) potassium channel (human, UniProt Q12809). Kind of experiment: primary screen, population patch clamp on CHO cells stably expressing hERG; higher = less effect of the substance.
human ether-à-go-go-related gene (hERG) potassium channel, sequence (Q12809 whole entry, looked up): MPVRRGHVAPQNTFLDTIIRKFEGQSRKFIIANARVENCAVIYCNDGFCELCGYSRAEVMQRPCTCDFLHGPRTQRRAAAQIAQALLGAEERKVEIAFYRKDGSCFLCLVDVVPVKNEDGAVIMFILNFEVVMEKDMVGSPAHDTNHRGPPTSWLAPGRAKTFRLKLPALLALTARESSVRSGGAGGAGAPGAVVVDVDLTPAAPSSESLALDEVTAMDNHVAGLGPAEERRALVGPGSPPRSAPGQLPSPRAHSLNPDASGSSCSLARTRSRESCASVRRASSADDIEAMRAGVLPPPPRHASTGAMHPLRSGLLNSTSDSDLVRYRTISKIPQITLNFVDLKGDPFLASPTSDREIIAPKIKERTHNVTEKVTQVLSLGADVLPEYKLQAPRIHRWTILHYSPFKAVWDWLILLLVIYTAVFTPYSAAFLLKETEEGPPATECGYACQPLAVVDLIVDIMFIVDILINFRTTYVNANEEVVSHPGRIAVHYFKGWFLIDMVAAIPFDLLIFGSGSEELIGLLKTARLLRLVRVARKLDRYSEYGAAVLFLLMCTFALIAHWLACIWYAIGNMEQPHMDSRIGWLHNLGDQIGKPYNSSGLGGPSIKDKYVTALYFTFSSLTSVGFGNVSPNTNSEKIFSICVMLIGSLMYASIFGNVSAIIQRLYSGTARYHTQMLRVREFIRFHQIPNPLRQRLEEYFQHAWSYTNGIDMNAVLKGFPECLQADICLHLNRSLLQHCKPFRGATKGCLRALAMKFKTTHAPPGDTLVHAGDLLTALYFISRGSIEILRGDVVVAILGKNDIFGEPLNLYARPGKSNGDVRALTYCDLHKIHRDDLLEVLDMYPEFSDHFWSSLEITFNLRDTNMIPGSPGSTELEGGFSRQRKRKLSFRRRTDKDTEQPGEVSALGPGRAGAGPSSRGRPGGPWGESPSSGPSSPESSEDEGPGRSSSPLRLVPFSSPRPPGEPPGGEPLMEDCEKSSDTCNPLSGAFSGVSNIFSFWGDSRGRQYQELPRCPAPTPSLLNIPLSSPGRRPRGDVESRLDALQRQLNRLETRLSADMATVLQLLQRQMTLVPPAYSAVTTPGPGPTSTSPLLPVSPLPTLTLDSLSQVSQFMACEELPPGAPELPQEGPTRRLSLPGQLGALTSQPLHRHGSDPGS
On to `CC(C)Oc1ccc(Br)cc1C(=O)N/N=C/c1c[nH]c2ccccc12`, for which the “hERG current change (%, negative = inhibition) at 10uM” value was determined as 16.2%.

On to `CCc1ccc(CN2CCC(n3nccc3NC(=O)c3ccc4c(c3)OCO4)CC2)cc1`, for which the “hERG current change (%, negative = inhibition) at 10uM” value was -72%.

`O=[N+]([O-])c1ccc(C[n+]2cccc3c4ccccc4ccc32)cc1.[Br-]`: the “hERG current change (%, negative = inhibition) at 10uM” value was -40.5%.

Consider `CN(C)CCCNc1cc(-c2ccccc2)nc2cc(-c3cccc(F)c3)nn12`, for which the “hERG current change (%, negative = inhibition) at 10uM” value was -15.9%.

With `Cc1cc(Cl)ccc1C(=O)C1CCCN(C(=O)c2cc(C(C)C)no2)C1` (centres unmarked), the “hERG current change (%, negative = inhibition) at 10uM” value is -22.7%.

For `O=C(Cn1ncc2c(=O)oc3ccccc3c21)NCCc1ccsc1`, the “hERG current change (%, negative = inhibition) at 10uM” value is -54.2%.

Take `O=[N+]([O-])c1ccc(N2CCSCC2)cc1`: the “hERG current change (%, negative = inhibition) at 10uM” value is reported as -10.4%.

For the compound `Cc1ccc(N2CC(C(=O)OCc3nc(N)nc(Nc4ccccc4C)n3)CC2=O)cc1` (centres unmarked), the “hERG current change (%, negative = inhibition) at 10uM” value is on record as -32.8%.

For the compound `O=C(COc1ccccc1Cl)c1ccc2c(c1)CCCC2`, the “hERG current change (%, negative = inhibition) at 10uM” value is on record as -0.256%.

With `O=C(CCCn1cnc([N+](=O)[O-])n1)Nc1cccc(O)c1`, the “hERG current change (%, negative = inhibition) at 10uM” value is on record as 9.95%.

As to `COc1ccc(NC(=O)c2ccc(COCC(F)(F)C(F)F)cc2)cc1OC`, the “hERG current change (%, negative = inhibition) at 10uM” value was 7.39%.

Turning to `NS(=O)(=O)c1ccc(CCNC(=O)c2ccc(Cl)cc2[N+](=O)[O-])cc1`, the “hERG current change (%, negative = inhibition) at 10uM” value is 16.7%.

Take `COc1cc(OC)cc(C(=O)NNC(=O)CCCOc2ccccc2)c1`: the “hERG current change (%, negative = inhibition) at 10uM” value is -18.4%.

Turning to `O=C(c1ccccc1)c1ccc(-c2ccc(O)cc2)cc1`, the “hERG current change (%, negative = inhibition) at 10uM” value is recorded as 10.1%.

For the compound `CCCCn1c(C)c(C(=O)OCC)c2c(CN3CCOCC3)c(O)ccc21`, the “hERG current change (%, negative = inhibition) at 10uM” value is -55.9%.

Turning to `Cc1ccc(NC(=O)CN2CCN(C(=O)c3ccco3)CC2)cc1`, the “hERG current change (%, negative = inhibition) at 10uM” value is -3.01%.

On to `Cc1cccc(/C=C/C(=O)c2cc(Br)ccc(=O)c2O)c1`, for which the “hERG current change (%, negative = inhibition) at 10uM” value is 16.7%.

Take `Cc1ccc2nc(N(CCCN(C)C)C(=O)CS(=O)(=O)c3ccccc3)sc2c1.Cl`: the “hERG current change (%, negative = inhibition) at 10uM” value was -22.7%.

On to `CCO[C@H]1OC(C(=O)NCc2nc3ccccc3[nH]2)=C[C@@H](c2cn(C(C)=O)c3ccccc23)[C@@H]1CCCO`, for which the “hERG current change (%, negative = inhibition) at 10uM” value came to -49.7%.

As for `O=C(O)c1cc(=O)n(Cc2ccccc2)c(=O)[nH]1`, the “hERG current change (%, negative = inhibition) at 10uM” value is 15%.

Take `COc1ccccc1C(=O)OCC(=O)Nc1ccc(OC(F)F)cc1`: the “hERG current change (%, negative = inhibition) at 10uM” value is listed as -32.2%.

`O=C(CN1CCCC1)Nc1ccc(F)cc1`: the “hERG current change (%, negative = inhibition) at 10uM” value is reported as 23.3%.

For the compound `CCn1c(CNc2ccc(F)cc2)nnc1SCC(=O)OC1CCCCC1`, the “hERG current change (%, negative = inhibition) at 10uM” value is on record as -51.7%.

Turning to `O=C(COC(=O)c1ccc2c(c1)OCO2)Nc1ccccc1F`, the “hERG current change (%, negative = inhibition) at 10uM” value turned out to be 11.8%.

For the compound `CCCN1C(=O)/C(=c2\sc3nc(=O)c(Cc4ccc(C)cc4)nn3c2=O)c2ccccc21`, the “hERG current change (%, negative = inhibition) at 10uM” value is 21.2%.

Regarding `COc1ccc(CN(C(=O)CN2C(=O)c3ccccc3S2(=O)=O)C(C(=O)NCC2CCCO2)c2ccco2)cc1` (centres unmarked), the “hERG current change (%, negative = inhibition) at 10uM” value is listed as -4.57%.

As to `COc1ccc(-n2nc3c(c2NC(=O)c2ccc(S(=O)(=O)N4CCOCC4)cc2)CS(=O)(=O)C3)cc1`, the “hERG current change (%, negative = inhibition) at 10uM” value came to 14.6%.

Regarding `C/C=C(\C)CN1CCC(n2nccc2NC(=O)c2ccc(OC)cc2)CC1`, the “hERG current change (%, negative = inhibition) at 10uM” value was found to be 2.92%.

As for `CCc1ccc(CNCCc2c[nH]c3ccccc23)cc1.O=C(O)C(=O)O`, the “hERG current change (%, negative = inhibition) at 10uM” value is on record as -40.9%.

Regarding `CCc1ccc2[nH]c(=O)c(CN(CCN(C)C)C(=S)NCc3ccco3)cc2c1`, the “hERG current change (%, negative = inhibition) at 10uM” value is reported as -52%.

Consider `F[B-](F)(F)F.OCCCCC[NH+]=c1cc(-c2ccccc2)oc2ccc(Cl)cc12`, for which the “hERG current change (%, negative = inhibition) at 10uM” value was -80.3%.

`CCOC(=O)C1CCN(S(=O)(=O)c2cccc(-c3cn4cc(C)ccc4n3)c2)CC1`: the “hERG current change (%, negative = inhibition) at 10uM” value is on record as -3.7%.

In the case of `COc1ccc2[nH]c(C(=O)N3CCC(CO)(Cc4cccc(C(F)(F)F)c4)CC3)c(C)c2c1`, the “hERG current change (%, negative = inhibition) at 10uM” value stood at 7.98%.

Consider `O=c1c2ccccc2nc(/C=C/c2cccc([N+](=O)[O-])c2)n1CCCO`, for which the “hERG current change (%, negative = inhibition) at 10uM” value is -43%.

With `COc1cccc(NC(=O)c2cn(C)c(=O)c3cc(OC)c(OC)cc23)c1`, the “hERG current change (%, negative = inhibition) at 10uM” value is recorded as 6.54%.

Take `C=C(C)CC1(NC(C)c2ccccc2)CCCCC1` (centres unmarked): the “hERG current change (%, negative = inhibition) at 10uM” value is on record as 4%.

Consider `Cc1cc(C)n(CCN(C)C(=O)CCc2nnc(-c3ccc4c(c3)OCO4)o2)n1`, for which the “hERG current change (%, negative = inhibition) at 10uM” value is -51.7%.

As to `Cc1ccc(NC(=O)CN2C(=O)c3ccccc3C2=O)nc1`, the “hERG current change (%, negative = inhibition) at 10uM” value is 6.21%.

As for `O=C(NCc1ccccc1)C(c1ccccn1)N(C(=O)c1csnn1)c1ccccc1F` (centres unmarked), the “hERG current change (%, negative = inhibition) at 10uM” value is given as -5.45%.

`CCCNc1c(NS(=O)(=O)c2ccc(C)c(C)c2)c(=O)oc2ccccc12`: the “hERG current change (%, negative = inhibition) at 10uM” value is recorded as -30.6%.

`O=S(=O)(Nc1cccnc1)c1cccc(C(F)(F)F)c1`: the “hERG current change (%, negative = inhibition) at 10uM” value was -2.26%.

As for `CSc1ccc(S(=O)(=O)Nc2ccc(NC(C)=O)cc2)cc1`, the “hERG current change (%, negative = inhibition) at 10uM” value was found to be -11.3%.

Turning to `CCCN(CC(=O)Nc1ccccc1C)C(=O)/C=C/c1ccc(OCC)c(OC)c1`, the “hERG current change (%, negative = inhibition) at 10uM” value came to -46.7%.

`CC1CC(C)CN(S(=O)(=O)N2CCCC(C(=O)NC(C)c3ccccc3)C2)C1` (centres unmarked): the “hERG current change (%, negative = inhibition) at 10uM” value was determined as 3.1%.

Take `Fc1cccc(CCNCc2ccccn2)c1`: the “hERG current change (%, negative = inhibition) at 10uM” value is listed as -6.71%.

In the case of `CC(=O)C1=C(O)C(=O)N(c2ccc(O)cc2)C1c1ccc(Cl)cc1` (centres unmarked), the “hERG current change (%, negative = inhibition) at 10uM” value is recorded as 17.4%.

On to `COCc1[nH]nc2c1C(c1cccc(OC)c1)C(C#N)=C(N)O2` (centres unmarked), for which the “hERG current change (%, negative = inhibition) at 10uM” value is on record as -7.26%.

Turning to `Cc1ccc(C(=O)NC(=S)Nc2ccccc2C(F)(F)F)cc1`, the “hERG current change (%, negative = inhibition) at 10uM” value stood at 16.3%.

As for `CCc1ccccc1OCC(=O)OCC(=O)c1c(N)n(C)c(=O)n(C)c1=O`, the “hERG current change (%, negative = inhibition) at 10uM” value is reported as -53.6%.

For the compound `COC(=O)c1ccc(NC(=O)CCN2CCN(Cc3ccccc3)CC2)cc1`, the “hERG current change (%, negative = inhibition) at 10uM” value was -58.6%.

Turning to `CCOc1ccc(-n2c(SCC(=O)Nc3nccs3)nnc2-c2ccoc2C)cc1`, the “hERG current change (%, negative = inhibition) at 10uM” value was -56.1%.

Consider `CCC1CCCCN1CCCNC(=O)CS(=O)Cc1nc(-c2ccc(OC)c(OC)c2)oc1C` (centres unmarked), for which the “hERG current change (%, negative = inhibition) at 10uM” value was 5.21%.

In the case of `CCN(CC)CC(O)Cn1c(C)c(-c2ccccc2)c2cc([N+](=O)[O-])ccc21.Cl` (centres unmarked), the “hERG current change (%, negative = inhibition) at 10uM” value is on record as -65.3%.
